Rev-erbA mod – modulates human Rev-erb alpha binding to DNA | 370,000 tested, 0.79% active | P20393 | Rev-erbα–FITC-DNA binding, fluorescence polarization, 90 min | activity, % at 10 µM | AID 1259318;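 active = activity above about 14%, limit read from the data; passing the limit was not always enough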
p47phox inh – blocks human p47phox regulatory protein of NADPH oxidases; P14598; p47phox/p22phox peptide binding, fluorescence polarization, 2 h; inhibition, % at 24.7 µM; 220,000 tested, 0.53% active; AID 1274;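 active = inhibition above about 30%, limit read from the data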
ZTA DNA inh – ZTA (EBV) inhibition in EBNA-1 counter-screen; P03206; ZTA-DNA binding, fluorescence polarization; inhibition, % at 11 µM; 320,000 tested, 0.15% active; in the data active = inhibition above about 33%
Target sequence (P03206 whole entry, looked up): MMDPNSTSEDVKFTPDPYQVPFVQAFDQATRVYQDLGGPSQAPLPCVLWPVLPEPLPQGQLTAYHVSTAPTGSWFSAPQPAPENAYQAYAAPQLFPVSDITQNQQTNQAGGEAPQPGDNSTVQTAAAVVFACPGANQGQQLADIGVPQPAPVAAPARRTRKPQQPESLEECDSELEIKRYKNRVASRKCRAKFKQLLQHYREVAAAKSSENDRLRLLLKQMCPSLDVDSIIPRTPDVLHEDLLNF
EBNA-1 inhibitor – blocks EBNA-1 binding to DNA. EBNA-1 DNA binding, fluorescence polarization. inhibition, % at 14.8 µM. 300,000 tested, 0.34% active; in the data active = inhibition above about 28%
aDG glyco up – increases alpha dystroglycan glycosylation; 360,000 tested, 0.22% active; activation, % at 10 µM; Pro5-aDG cells, alpha-DG glycosylation AlphaScreen (IIH6); 0% Pro5, 100% B10-LARGE cell signal;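 active = activation of at least 8% versus controls, or a plate z-score of at least 8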;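 also: Pro5 are CHO cells carrying HIG-tagged alpha-DG that lacks glycosylation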
PG9 binder – small molecules binding HIV-1 gp120 antibody PG9; AID 624416; 360,000 tested, 0.43% active; inhibition, % at 6.7 µM; TR-FRET gp120-PG9 antibody binding; in the data active = inhibition above about 8.5%
PG9 binder conf – confirmation of small molecules binding HIV-1 gp120 antibody PG9; shares compounds with PG9 binder; TR-FRET PG9 antibody binding, biochemical; inhibition, % at 6.7 µM; 1,500 tested, 90% active; in the data active = inhibition above about 9%
PGV04 counter – binds control antibody PGV04 in PG9 binder counter-screen; TR-FRET PGV04 antibody-gp120 binding, biochemical; inhibition, % at 6.7 µM; shares compounds with PG9 binder; AID 651604; 1,500 tested, 95% active; in the data active = inhibition above about 9.5%
PG9 bind DR – PG9 antibody binding, dose response | shares compounds with PG9 binder | TR-FRET PG9 antibody-gp120 binding inhibition | IC50, µM | 95 tested, under 10 active; in the data active = IC50 below about 10 µM
PGV04 binding DR – counter-screen for PG9 binders: binding to control antibody PGV04. 95 tested, 20% active. shares compounds with PG9 binder. IC50, µM. TR-FRET binding to control antibody PGV04
PG126 DR counter – binds control antibody PG126 in PG9 counter-screen. shares compounds with PG9 binder. TR-FRET binding to antibody PG126, counterscreen. IC50, µM. 95 tested, 20% active. AID 651939
A number is an active result; . = inactive; / = not tested or not shown. Only some compounds are listed: those with a hit (about 1.9% of all), similar ones and a draw of the others. Rule as the data show it, unless noted: active = IC50 below about 9 µM; inactive = the rest.

SMILES	Rev-erbA mod	p47phox inh	ZTA DNA inh	EBNA-1 inhibitor	aDG glyco up	PG9 binder	PG9 binder conf	PGV04 counter	others
CN(C)[C@H]1CCN(c2cccc3c2S(=O)(=O)N(C2CC2)CCCO3)C1	.	/	/	/	/	/	/	/
COC(=O)C1CN(Cc2cn(CCOC(C)=O)nn2)CCS(=O)(=O)N1Cc1ccccc1 (stereo not given)	.	/	/	/	/	/	/	/
Cc1onc(-c2ccccc2Cl)c1C(=O)Nc1nnc(-c2ccc(F)cc2)s1	.	.	.	.	.	.	/	/
CSc1nc2ncc3c(n2n1)CC1c2ccccc2CCN1C3=O (stereo not given)	.	.	.	.	.	.	/	/
CCCC(=O)Nc1nc(C)c(C(C)=O)s1	.	.	.	.	.	32	36	49
O=C(NCc1ccccn1)C1CCN(S(=O)(=O)N2CCCCC2)CC1	.	.	.	.	.	8.6	.	10.6
CC1CCN(C(=O)Cn2cnc3c(cnn3C(C)(C)C)c2=O)CC1	.	.	.	.	.	11	.	10
CCOC(=O)c1sc2nccc(N(C)C)c2c1N=CNOCc1ccccc1	.	.	.	.	.	.	/	/
Cc1ccc(C)c2c1cc(C)c1nnc(SCC(=O)N3CCCc4ccccc43)n12	.	.	.	.	.	.	/	/
COc1ccc(-n2c(COc3ccc(Cl)cc3)nnc2SCC(=O)Nc2ccc3c(c2)OCO3)cc1	.	/	/	/	/	/	/	/
CCOc1cc(C2C(C#N)=C(N)SC(N)=C2C#N)ccc1OCCN1CCOCC1	.	.	.	.	.	13	15	21
COc1ccc(-c2c(Sc3ccccc3)c3cc(-c4ccc(OC)c(F)c4)ccc3n2C)cc1	.	/	/	/	.	27	.	36
Cc1onc(-c2c(F)cccc2Cl)c1C(=O)Nc1nnc(-c2ccccc2)s1	.	.	.	.	.	9.6	15	23
C1CCC(NC2=NCCO2)CC1	.	/	/	/	.	.	/	/
NS(=O)(=O)c1c(Sc2ccccc2C(=O)O)ccc2ccccc12	.	/	.	.	.	14.8	15.0	20.2
Cc1ccc(C(=O)OCC(=O)c2c[nH]c3ccccc23)cc1	.	.	.	.	.	.	/	/
COc1ccc(CN2CCC(CNC(=O)Nc3ccc(Cl)cc3)CC2)cc1	.	/	/	/	/	/	/	/
CC(C)c1ccc(N(C(=O)c2snc(C(N)=O)c2N)C(C(=O)NCC2CCCO2)c2ccc(N(C)C)cc2)cc1 (stereo not given)	.	/	/	/	.	.	/	/
COc1ccc(OC)c(S(=O)(=O)N2CCCCC2C(=O)N2CCN(c3ccc(F)cc3)CC2)c1 (stereo not given)	.	/	/	/	/	/	/	/
COC(=O)c1cc(-c2ccc(OC)c(OC)c2)c2c(=O)[nH]c(=O)n(C)c2n1	.	/	.	.	.	21	21	29
O=C(OC12CCCN(C1)/C(=C/c1ccncc1)C2)c1cccc(F)c1 (stereo not given)	.	/	/	/	/	/	/	/
COc1cc2c(cc1NC(=O)CCCN1C(=O)CCC1=O)oc1ccccc12	.	.	.	.	.	.	/	/
Cc1onc(-c2ccccc2Cl)c1C(=O)Nc1nnc(-c2ccc(Cl)cc2Cl)s1	.	.	.	.	.	15	39	55
C[C@H](NC(=O)C[C@@H]1CC[C@H]2[C@@H](COC[C@H](O)CN2Cc2ccc(C(F)(F)F)cc2)O1)c1ccccc1	.	/	/	/	.	8.8	14	19
COc1ccc(C2CCCN2C(=O)Nc2ccccc2)cc1OC (stereo not given)	.	.	.	.	.	13	.	.
O=c1[nH]c2cc(O)ccc2c2ccccc12	.	/	/	/	.	36.7	38.5	47.5

Screens deposited in PubChem by several laboratories.
